From PubChem
Rows were chosen to be rich in hits. Some 7.4% of all compounds tested hit in one or more screens of this group.
HEK293 tox – HEK 293 cell cytotoxicity; Potency, µM (doses to about 115 µM), hits mostly inhibitors; 94,000 compounds, 6.6% hits; AID 1345083; HEK 293 viability, ATP luminescence (CellTiter-Glo), 48-72 h; further: nearly all actives have a fitted effect of over 60% in size
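ATP-coupled CellTiter-Glo luminescence served as viability read-out, recorded 10 min after reagent addition at room temperature. HEK 293 cells, 250 cells/well, had been incubated with pintool-transferred compound for 48 or 72 hr at 37 degree Celsius.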
hNpr1 antagonist – human Npr1 receptor antagonism | P16066 | HEK293 hNpr1 GloSensor cGMP, ANP-stimulated luminescence | 76,000 compounds, 1.6% hits | Potency, µM (titrated, usually from 46.3 µM), most hits filed as inhibitors; calls by dose curve; further: nearly all actives have a fitted effect of over 60% in size
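Compound pre-incubated 30 min at room temperature on GloSensor-loaded HEK293 cells stably carrying hNpr1 and the pGS-40F cGMP biosensor. Stimulation uses hNppA at 0.1 nM final; luminescence is taken at baseline and 20 min post-agonist.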
SNCA expr inh – reduces expression of the alpha-synuclein gene; HEK-293 SNCA-luciferase knock-in, luminescence, 24 h; Potency, µM (highest dose often 57.2 µM), hits mostly inhibitors; 140,000 compounds, 0.17% hits; further: nearly all actives have a fitted effect of over 45% in size
FLuc inh – inhibitors of firefly (Photinus pyralis) luciferase. AID 1347043. 76,000 compounds, 2.5% hits. purified P. pyralis luciferase, luminescence, biochemical. Potency, µM (titrated, usually from 115 µM), most hits filed as inhibitors. P08659; further: nearly all actives have a fitted effect of over 65% in size
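Luminescence read by CCD imager after adding enzyme (10nM final) to wells holding compound, titrated in qHTS. Substrates 10uM each D-luciferin and ATP; buffer 50mM Tris acetate pH 7.5, 10mM Mg acetate, Tween-20, BSA.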
SNCA viab count – cell viability loss counter-screen; 150,000 compounds, 0.12% hits; Potency, µM (titrated, usually from 57.1 µM), hits mostly cytotoxic; HEK-293-SNCA-luc viability, GF-AFC fluorescence, 24 h; further: nearly all actives have a fitted effect of over 30% in size
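Cytotoxicity counterscreen: after 24 h compound treatment of genome-edited SNCA-luciferase HEK-293 cells, live-cell protease substrate GF-AFC read by fluorescence after 30 min; activity scaled between DMSO (0%) and medium-only (-100%), curves Hill-fitted.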
3T3 cytotox – kills NIH 3T3 cells. NIH 3T3 viability, CellTiter-Glo ATP luminescence, 48-72 h. Potency, µM (top dose mostly 96.7 µM), usual class: inhibitors. 94,000 compounds, 4.3% hits; further: nearly all actives have a fitted effect of over 55% in size
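First NIH 3T3 cells are plated at 400 cells/well; next compound is pinned in; then plates incubate 48 or 72 hr at 37 °C; finally CellTiter-Glo is added and luminescence read after 10 min.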
A number is an active result; i = inactive; ? = inconclusive; nt = no result given; ! = not active in a repeat; [ ] = remark or other dose. Unless noted, the call rests on the fitted dose curve; in most records, active means well fitted curve in the direction sought with a large enough effect; inconclusive means small, poorly fitted or top-dose-only effect, or another doubt; inactive means no such curve, though single readings can be large; an effect the other way counts as inactive or inconclusive.

SMILES | HEK293 tox | hNpr1 antagonist | SNCA expr inh | FLuc inh | SNCA viab count | 3T3 cytotox
CC1CCC(NC(=O)c2cc3n(n2)CC(c2ccc4c(c2)OCO4)OC3)CC1 (stereo not given) | 22µM | i | i | i | i | ?
CCN(CC1CCOCC1)C(=O)Cc1cnc2c(C)cccn12 | ? | ? | i | i | i | i
COc1ccc(-c2noc([C@@H]3C[C@@H](O)CN3Cc3ccc(F)cc3)n2)cc1 | ? | i | i | 45µM | i | i
c1ccc2sc(N3CCCN(Cc4cc5n(n4)CCNC5)CC3)nc2c1 | 35.5µM | i | i | ? | i | ?
COc1ccccc1-c1cn2c(n1)CO[C@@H](CNCc1ccc(F)cc1)C2 | 71µM | i | i | i | i | ?
CN1CCC(N2CCC[C@@H](O)[C@H](NC(=O)c3ccc(OCc4ccccc4)cc3)C2)CC1 | 79µM | i | i | i | i | ?
O=C(c1nc(-c2ccc(Cl)cc2Cl)c2ccccn12)N1CCCC1 | ? | nt | i | nt | i | ?
Cc1ccccc1CN1CCc2nc(C(=O)N3CCOCC3)oc2CC1 | ? | ? | i | ? | i | ?
NC(=O)CNC(=O)C1=C[C@@H](NC(=O)Cc2cccs2)[C@@H](O)[C@H](O)C1 | i | i | i | i | i | i
Cn1nccc1CN1CCC2(C1)C(=O)N(CCc1ccccc1)c1ccccc12 (stereo not given) | 35.5µM! | i | ? | i | i | ?
O=C(NC1CCNCC1)C1CCCN(c2nc(-c3ccccc3)nc3c2CCC3)C1 (stereo not given) | ? | i | i | i | i | 40µM
N#CC1CCN(C(=O)c2nc(-c3cc(Cl)cc(Cl)c3)c3ccccn23)CC1 | 25.1µM | i | i | i | i | ?
O=C(c1nc2cccnc2n(CCc2ccccc2)c1=O)N1CCN([S+](=O)([O-])c2cccs2)CC1 | ? | nt | i | nt | i | ?
Oc1ccc(-c2nc(C3CC3)nc3c2CCN(Cc2ccccc2C(F)(F)F)CC3)cc1 | 31.6µM | i | i | i | i | 31.6µM
Cc1ccc(C(=O)NC2CCN(Cc3ccc(-c4ccsc4)cc3)C2)cc1 (stereo not given) | i | nt | i | nt | i | i
Cc1ncc2c(c1CNC(=O)CC(C)c1ccccc1)CCNC2 (stereo not given) | i | i | ? | i | i | i
Cc1ccc(C(=O)N(CC(C)C)CC2CN(C(=O)Nc3cccc(Cl)c3)CCO2)cc1 (stereo not given) | 40µM | i | i | i | i | ?
Cc1ccc(CN2CCn3c(nn(-c4ccc([N+](=O)[O-])cc4)c3=O)C2)cc1 | 44.7µM | ? | i | i | i | ?
Cn1cc(C2=C(c3ccc(Cl)cc3Cl)C(=O)NC2=O)c2ccccc21 | nt | nt | ? | nt | i | nt
CCCNC(=O)c1c(C)oc2ccn(Cc3ccc(F)cc3)c(=O)c12 | 35.5µM | i | i | i | i | ?
CC(C(=O)NCCc1ccccc1)N1C(=O)COc2ccc(C(=O)COc3ccc(Cl)cc3)cc21 (stereo not given) | 44.7µM | i | i | i | i | ?
CCOCCCNC(=O)CCC1CCN(C(=O)c2ccc(C)cc2)CC1 | i | nt | i | nt | i | i
O=C(NCCc1ccccc1)c1cnc2n[nH]c(-c3ccccc3)c2n1 | i | i | i | i | i | ?
COC(=O)[C@@H]1Cc2c([nH]c3ccccc23)[C@H]2C[C@@H](NCCCn3ccnc3)C[C@@H](c3cccc(Cl)c3)N21 | 28µM | i | i | i | i | 18µM
COc1ccc(CN2C=C(C(=O)OCc3nc(C4CC4)no3)C(C)=NS2(=O)=O)cc1 | ? | i | i | i | i | ?
SMILES | HEK293 tox | hNpr1 antagonist | SNCA expr inh | FLuc inh | SNCA viab count | 3T3 cytotox
CC(C)Cc1ccc(S(=O)(=O)N2CCCC(Cn3cnc4cccnc43)C2)cc1 (stereo not given) | 44.7µM | i | i | i | i | ?
COc1ccc(OC)c(CN2CCNc3cnc(Nc4cccnc4)cc3C2)c1 | ? | i | i | i | i | ?
CCOc1cc(C(=O)N2CCC(Cc3nc(-c4ccccc4)no3)CC2)cc(OCC)c1OCC | ? | i | i | i | i | ?
CC1CCC2(CC1)NC(=O)N(CC(=O)N1CCCc3ccccc31)C2=O (stereo not given) | i | i | i | i | i | i
Cc1ccc(-c2ccccc2CN2CCN(C(=O)c3ccccc3Cl)CC2)cc1Cl | 40µM | nt | i | nt | i[12.5 µM] | 40µM
COc1ccc(-c2cc3c(=O)n(CCNC(=O)c4cc(Cl)ccc4F)ccn3n2)cc1 | 79.4µM | i | i | ? | i | i
CN(C)CCNC(=O)Cc1c[nH]c2ncc(-c3ccccc3)cc12 | 112µM | i | i | i | i | ?
CC(C)c1ccc(Nc2n[nH]c(C(O)C3CC3)n2)cc1 (stereo not given) | ? | i | i | 16µM | i | ?
CCc1c(C)cc(C(=O)N[C@H]2CCOC[C@H]2C2CCOCC2)c(=O)n1C | i | i | i | i | i | i
CCC(=O)N1CCOc2ccc(CN3CCc4ccccc4C3)cc2C1 | ? | i | i | i | i | i
Cn1nc(C2CCCC2)cc1NC(=O)c1ccccc1Cl | ? | nt | i | nt | i | ?
O=C(NC1CCN(Cc2cccc(-c3cccs3)c2)CC1)c1cccc(Cl)c1 | 20µM! | nt | ? | nt | i[12.5 µM] | ?
CCCS(=O)(=O)N1CCCN(S(=O)(=O)c2ccccc2)CCC(=O)NCC1 | i | i | i | i | i | i
CCc1ccc(NC(=O)N(C)CC2CCOC2)cc1 (stereo not given) | i | i | i | ? | i | i
CC(C)CN(CC1CN(C(=O)c2cccc(Cl)c2)CCO1)C(=O)c1cccc2ccccc12 (stereo not given) | 35µM | i | i | i | i | ?
O=C(c1c[nH]c2ccccc12)N1CCC2(CC1)COc1ccccc1[S+](=O)([O-])N2 | ? | nt | i | nt | i | ?
COc1ccc(NC(=O)N2CCC(Oc3ccc(-c4noc(C5CC5)n4)cc3)C2)cc1 (stereo not given) | ? | ? | i | ? | i | i
COc1ccccc1C(=O)N1CCC(CCOc2ccc(C)cc2)C1 (stereo not given) | 40µM | ? | i | i | i | ?
O=C(c1nc(-c2ccc(Cl)cc2Cl)c2ccccn12)N1CCN(c2ncccn2)CC1 | 39.8µM | nt | i | nt | i | ?
OC[C@@H]1CN(Cc2cccc(F)c2)C[C@H]1c1nc(-c2ccncc2)no1 | 45µM | i | i | i | i | i
O=C(NC1CCN(c2cc(-c3ccc(Cl)cc3)[nH]n2)C1)c1ccccc1 (stereo not given) | ? | i | i | i | i | ?
CCC(CC)NC(=O)CCC1CCN(C(=O)c2ccc(C)cc2)CC1 | i | i | i | 40µM | i | i
